# Source: the supplement of paper PMC10681739
# Key:
# ETS1 = molecular target: T1, ETS1 (UniProt P14921); assay: ETS1 binding intensity (PBM fluorescence), ETS1 alone (arbitrary fluorescence units); higher = stronger binding; settings: ETS1 concentration 1 nM; RUNX1 concentration 0 nM
# T1 sequence: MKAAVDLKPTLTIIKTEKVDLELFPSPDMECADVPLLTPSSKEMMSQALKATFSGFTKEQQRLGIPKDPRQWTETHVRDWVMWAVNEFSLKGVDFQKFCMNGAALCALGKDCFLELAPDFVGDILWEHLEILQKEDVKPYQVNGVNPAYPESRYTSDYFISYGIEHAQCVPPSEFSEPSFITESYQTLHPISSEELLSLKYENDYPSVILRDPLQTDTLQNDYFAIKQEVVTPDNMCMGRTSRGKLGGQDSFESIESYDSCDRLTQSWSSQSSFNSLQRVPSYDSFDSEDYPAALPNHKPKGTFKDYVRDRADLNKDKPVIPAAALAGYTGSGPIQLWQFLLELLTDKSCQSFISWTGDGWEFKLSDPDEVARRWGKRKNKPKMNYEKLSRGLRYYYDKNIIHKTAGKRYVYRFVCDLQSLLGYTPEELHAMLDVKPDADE
# RUNX1 [1] = molecular target: RUNX1 (UniProt Q01196); assay: RUNX1 binding intensity (PBM fluorescence), RUNX1 alone (arbitrary fluorescence units); higher = stronger binding; settings: RUNX1 concentration 2 nM; ETS1 concentration 0 nM
# RUNX1, sequence (Q01196 whole entry): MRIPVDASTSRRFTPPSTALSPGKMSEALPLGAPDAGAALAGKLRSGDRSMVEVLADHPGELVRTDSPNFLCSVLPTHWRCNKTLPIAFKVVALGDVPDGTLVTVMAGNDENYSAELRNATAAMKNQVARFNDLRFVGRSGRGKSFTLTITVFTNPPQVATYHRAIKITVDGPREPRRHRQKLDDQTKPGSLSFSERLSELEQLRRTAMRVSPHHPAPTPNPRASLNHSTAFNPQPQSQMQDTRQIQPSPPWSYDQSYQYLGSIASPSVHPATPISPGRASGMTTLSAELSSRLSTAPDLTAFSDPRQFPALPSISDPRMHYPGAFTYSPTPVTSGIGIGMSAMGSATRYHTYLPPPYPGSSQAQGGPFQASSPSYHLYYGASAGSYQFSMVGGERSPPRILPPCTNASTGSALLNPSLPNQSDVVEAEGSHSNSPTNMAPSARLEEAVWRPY
# Protocol: (§1)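 Cooperative gcPBM on 36-bp genomic probes with neighbouring ETS1 and RUNX1 sites. Recombinant human RUNX1 (2 nM) was incubated alone or with ETS1 (25 nM) and detected with anti-RUNX1 antibody plus Alexa488 secondary. Values are medians over 4 replicate spots; the RUNX1+ETS1 data were normalised to the RUNX1-only data. The probes sit in constant array flanks that are not printed.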
# RUNX1 [2] = molecular target: RUNX1 (UniProt Q01196); assay: RUNX1 binding intensity (PBM fluorescence) in presence of ETS1, normalised to RUNX1-only experiment (arbitrary fluorescence units); higher = stronger binding; settings: RUNX1 concentration 2 nM; ETS1 concentration 25 nM
# Protocol: as §1
# 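For RUNX1 binding intensity (PBM fluorescence) in presence of ETS1, normalised to RUNX1-only experiment in this document: Full-length recombinant human ETS1 or RUNX1 bound to double-stranded 36-bp genomic probes on microarrays, detected by protein-specific primary antibody and Alexa488 secondary, spot fluorescence as median of four replicate spots.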
# 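For RUNX1 binding intensity (PBM fluorescence), RUNX1 alone in this document: Full-length recombinant human RUNX1 bound to double-stranded 36-bp genomic probes on a high-density microarray, scored as Alexa488 fluorescence per spot via anti-RUNX1 antibody, median of four replicate spots.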
Sequence,ETS1 binding intensity (ETS1),RUNX1 binding intensity (RUNX1 [1]),RUNX1 binding intensity (RUNX1 [2])
GCCACACTTCCGGCGGGGCTGCGACCGCAGAGGGGC,1170,1140,3600
CTGAGCCGGATGTTACTGGTTAGTGGTTTTCTTTAT,3290,917,1560
GAGAAACAGGAAGAGGGGTGGTGGTTACGGAACACG,2290,807,1340
CAGCTGACAGGAAGGAGAGAACCACAGACAGTGCGA,782,801,1260
CCTTGCTACAGGATGTTTTGACCACGAGCCCAGGAG,1440,1090,1390
CGGGACCTGTTTCCTTGGGAACCACAAGATAAGACC,407,709,892
TCACATTTTGCCGGATGTGGGTTGAGGGCATGCTGC,6680,773,8730
GAACTTCCGGGACCACGTGACGTAGAACCACAACAA,587,815,1690
GACACAAGCCTCACAGGATGTGGTCAAAGAAGGTTG,3830,762,3910
CGAGGGAGCCGGAAAGATGGTGGTTACCAGATCTGC,608,766,926
TGGGGACCACTGTCAGGATGTGGTCACTGGAGTCAC,1020,831,1540
GTGTGGAAGGAGGAAGCGAGAATGTGGTTACTTAGG,718,868,1190
CCCTACCTCTCCTTCCTGCCACAAGGGAAAGTCACT,508,1390,2550
GAGGAACCCAAAGTAGGATGTGGTTTTGCAATTGGA,757,1020,1770
TCATGCTGCTTCCTGCCCAACCCGCAGTTCCGATAA,890,1120,2350
